Results as given in PubChem BioAssay AID720518 (National Center for Advancing Translational Sciences (NCATS), 2013).
Inconclusive results are not listed. Entries that show only a call come without a potency. The source made the active and inactive calls. The call rests on the fitted dose curve.

Experiment: qHTS for Inhibitors of Cell Surface uPA Generation: Wild-type Protective Antigen (WT-PrAg) Counterscreen for Cherry-picked Compounds
Settings: cells, WT protective antigen toxicity counterscreen; series mostly up to 115 µM

SMILES	Potency
O=c1[nH]c2c(s1)C(c1ccc(O)cc1)C1C3CCC(C3)C1S2 (stereo not given)	inactive
O=C(c1ccc(F)c([N+](=O)[O-])c1)N1CC2CC(C1)c1cccc(=O)n1C2 (stereo not given)	inactive
CCN(CC)c1c([N+](=O)[O-])c(=O)sc2ccccc12	inactive
CCOC(=O)N1CCN(c2c(NCCCN3CCCCCC3)c(=O)c2=O)CC1	inactive
CN(C)S(=O)(=O)c1cccc(C(=O)OCC(=O)NCc2ccc3c(c2)OCO3)c1	inactive
CC(=O)c1ccc(NC(=O)Nc2ccc(Br)cc2C)cc1	inactive
Cc1ccc(-c2nc(CS(=O)(=O)CC(=O)NCc3cccc(F)c3)c(C)o2)cc1	inactive
COc1cc(/C=N/NC(=O)Cc2csc(C)n2)ccc1OCC(C)C	inactive
CN(CCC#N)C(=S)Nc1ccc(Oc2ccccc2)cc1	inactive
Cc1ccc2sc(NNC(=O)c3ccc4c(c3)OCCO4)nc2c1C	inactive
CN1CC[C@]23c4ccccc4N[C@H]1[C@]21CCN(C)[C@H]3Nc2ccccc21	inactive
Cc1nc([N+](=O)[O-])cn1CCCCN1C(=O)c2ccccc2C1=O	inactive
CCOC(=O)CN1C(=O)N[C@@H](c2ccccc2)C(C(C)=O)=C1C	inactive
Cc1ccc(NC(=O)CCCn2c(=S)[nH]c3ccsc3c2=O)cc1C	inactive
C=CCc1cc(S(=O)(=O)c2ccc(O)c(CC=C)c2)ccc1O	inactive
O=C(CCS(=O)(=O)c1ccc2c(c1)NC(=O)CS2)NCc1cccs1	inactive
CC1(C)Oc2ccc3ccc(=O)oc3c2[C@@H](O)[C@H]1O	inactive
Oc1c(N=NC(=S)Nc2ccccc2F)c2ccccc2n1Cc1ccccc1Cl	inactive
Cc1ccccc1S(=O)Cc1ccc(C(=O)N2CCN(C(=O)c3ccco3)CC2)o1 (stereo not given)	inactive
O=C(COc1ncnc2sccc12)Nc1cccc(S(=O)(=O)N2CCCC2)c1	inactive

SMILES	Potency
CC(O)[C@H]1CNC(=O)C(=O)N1CCc1cccc(F)c1 (stereo not given in full)	inactive
Cc1ccc2[nH]c(CN3CCN(C)C(CCO)C3)c(C)c2c1 (stereo not given)	inactive
O=C(Nc1c(C(=O)O)oc2ccc(Br)cc12)c1ccccc1	inactive
C=CCn1c(C)cc(C(=O)COC(=O)/C=C/c2cccc(OC)c2)c1C	inactive
CCOc1cc(/C=C(\C#N)C(=O)NCc2cccnc2)ccc1O	inactive
COC(=O)CNC(=O)COC(=O)/C=C/c1ccccc1[N+](=O)[O-]	inactive
COc1ccc(N(C(C)C(=O)NN=C2CCCC2)S(C)(=O)=O)cc1 (stereo not given)	inactive
Nc1ccc(S(=O)(=O)c2ccccc2)nc1	inactive
CCCNC(=O)COc1coc(CN2CCN(c3ccccc3OC)CC2)cc1=O	inactive
C[C@H]([C@H](O)c1ccccc1)N(C)C(=O)CN	inactive
COc1ccc(Cl)cc1NC(=O)CSc1nc(=O)n(CCN(C)C)c2c1CCCC2	inactive
C[C@@]12C(=O)N(CC3CCCO3)CC(=O)N1[C@H]1c3cc(Cl)ccc3OC[C@@H]1[C@@H]2c1ccccc1 (stereo not given in full)	inactive
C=CCOC(=O)C1=C[C@@H](c2coc3ccccc3c2=O)C[C@@H](OCc2ccc(CO)cc2)O1	inactive
COc1ccc(OC)c(S(=O)(=O)N2CCN(Cc3ccccc3)CC2)c1	inactive
COc1ccc(OC)c(N2C(=O)CC(Cc3cc(C)cc(C)c3)C2=O)c1 (stereo not given)	inactive
NC(=O)c1ccc(NC(=O)CN2CCN(S(=O)(=O)c3ccc4ccccc4c3)CC2)cc1	inactive
O=C(CCCC(=O)N(c1cccc(F)c1)C(C(=O)NC1CCCC1)c1ccc(O)cc1)Nc1ccccn1 (stereo not given)	inactive
COc1ccc(OC)c(NC(=O)C2CC2c2ccccc2)c1 (stereo not given)	inactive
Cc1nc(C(=O)N2CCC(n3nccc3NC(=O)Nc3ccccc3Cl)CC2)cs1	inactive
O=S(=O)(NCC(c1cccnc1)N1CCOCC1)c1ccccc1 (stereo not given)	inactive
